Each structure is given as a SMILES string. The campaign covered roughly 420,000 compounds. About 50,000 (12%) were called active. Roughly 26% stayed inconclusive and do not appear here. Calls follow the shape of the dose curve; as a rule, active = well fitted inhibition curve with a large enough effect; inconclusive = small, poorly fitted or top-dose-only effect; inactive = flat fitted curve, though single readings scatter. Shown is part of a subset that was picked to be rich in actives.
% is scaled to controls: 0 for no effect and ±100 for the full control effect; potency is read from the fitted curve at half-maximal effect.

The test can be described thus: qHTS for Inhibitors of human tyrosyl-DNA phosphodiesterase 1 (TDP1): qHTS in cells in presence of CPT. Also: nearly all actives have a fitted effect of over 55% in size. The following applies: chicken DT40 Tdp1-/-;hTDP1 cells + 20 nM CPT, ATP luminescence, 48 h; series mostly up to 46.2 µM; activity change, negative = growth inhibition: at the top concentration. The essentials: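 Cell growth measured by CellTiter-Glo luminescence after a minimum 48 h, 37 C compound exposure with 20 nM CPT in Tdp1-knockout DT40 cells stably expressing hTDP1, seeded 400/well; qHTS titration format.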
A general note: In qHTS, concentration-response curves come from the screen itself.
As for `CCCCNC(=O)CCn1c(=O)c2ccccc2n(Cc2cc(C)ccc2C)c1=O`, the “activity change, negative = growth inhibition” value is -3.9% (inactive).
For the molecule `CCOC(=O)CCNC(=O)N1CCCC(C(=O)c2ccccc2SC)C1` (centres undefined), the “activity change, negative = growth inhibition” value was 1.59% (inactive).
On the same count and under the same terms, the same measure for `CNC(=O)COc1ccc(S(=O)(=O)Nc2ccccc2)cc1`: 3.15% (inactive).
The same measure, in the same setting: the result for `CCOC(=O)C1(CCOc2ccccc2)CCN(C(=O)c2cncs2)CC1` reads -28.5% (inactive); that for `Cc1ccc(S(=O)(=O)N2CCC(C(=O)NCC3CCCO3)CC2)cc1` (centres undefined), -17% (inactive).
`COc1ccc(C(=O)OCC(=O)c2ccc(C)c(S(=O)(=O)N3CCOCC3)c2)cc1OC`: the Potency is 18.4 µM (active).
Take `O=C(COc1ccccc1Cl)N1CCCCCCC1`: the “activity change, negative = growth inhibition” value is -1.73% (inactive).
For `CCN1/C(=C\c2ccc3ccccc3[n+]2CC)Sc2cc(C)ccc21`, the Potency is 0.184 µM (active).
For `O=C(COC(=O)COc1cc(Cl)c(Cl)cc1Cl)NC1CC1`, the “activity change, negative = growth inhibition” value was -17.8% (inactive).
The same measure, in the same setting: the result for `CCn1cc(/C=C(\NC(=O)c2ccc(C)cc2)C(=O)NCCN2CCOCC2)c2ccccc21` reads -28.7% (inactive); that for `Cn1nccc1NS(=O)(=O)c1ccc(F)cc1`, 3.58% (inactive).
As to `CCOc1ccccc1C(=O)NCCCn1ccnc1`, the “activity change, negative = growth inhibition” value was 4.33% (inactive).
As for `Cc1cccc(NC(=O)C2CCN(C(=O)NC3CCCCC3)CC2)c1`, the “activity change, negative = growth inhibition” value was 2.85% (inactive).
Still for that read-out and setting: the same measure for `CCNC(=O)c1cccc(NC(=O)C2CC(=O)N(CCc3ccccc3)C2)c1` (centres undefined): -1.71% (inactive).
In the case of `O=C(c1cc(COc2cccc(C(F)(F)F)c2)on1)N1CCSCC1`, the “activity change, negative = growth inhibition” value is -23.1% (inactive).
With `O=C(CSc1ccccc1F)NC1CCS(=O)(=O)C1` (centres undefined), the “activity change, negative = growth inhibition” value was -0.0027% (inactive).
The same measure, in the same setting: the same measure for `COc1ccccc1CNC(=O)CCCN1C(=O)NC2(CCCC2)C1=O`: -16.4% (inactive); for `CCN(CC(=O)NCc1ccco1)S(=O)(=O)c1ccc(F)cc1`: -0.0669% (inactive).
`CCCS(=O)(=O)NC(=O)C1(C)CCCN(C(=O)c2cccs2)C1` (centres undefined): the “activity change, negative = growth inhibition” value is 9.56% (inactive).
As to `CCC(C)[C@@H](C(=O)N1CCNCC1)n1cc(CCCCN)nn1` (some centres undefined), the “activity change, negative = growth inhibition” value is 10.6% (inactive).
In the case of `COc1cc(/C=C2/C(=O)ON=C2C)ccc1OCc1ccccc1F`, the Potency is 11.6 µM (active).
In the case of `O=S(=O)(Nc1cccc(-n2cnnn2)c1)c1cnc(Cl)c(Cl)c1`, the “activity change, negative = growth inhibition” value is -19.4% (inactive).
On the same count and under the same terms, the same measure for `Cc1ccc(NC(=O)Cc2nc(COC(=O)C(C)NS(=O)(=O)c3ccc(C)cc3)cs2)cc1` (centres undefined): -12.3% (inactive).
On the same count and under the same terms, the result for `COc1cc(OC)cc(-c2nc3nc(C)c(CCC(=O)Nc4ccc(C)cc4)c(C)n3n2)c1` reads -9.57% (inactive).
As for `Cc1ccc(C(=O)OCC(=O)NC2CCCCCCC2)cc1C`, the “activity change, negative = growth inhibition” value was -4.81% (inactive).
The same measure, in the same setting: the same measure for `CC(C)NC(=O)COCc1cc(-c2ccc3c(c2)OCO3)on1`: -0.118% (inactive); for `Cc1ccc(S(=O)(=O)Oc2ccc(/C=N/NC(=O)c3ccncc3)cc2)cc1`: -2.8% (inactive).
The same measure, in the same setting: the same measure for `CCOCCCNCc1ccc(OCc2ccc(F)cc2)c(OC)c1`: -17.6% (inactive).
The same measure, in the same setting: the same measure for `Cc1nn2c(=O)cc(COC(=O)c3ccccc3NC(=O)COc3ccccc3C)nc2s1`: -0.73% (inactive).
Regarding `CC(=O)c1ccc(F)c(-c2cc(C)cc3c2OC(CNC(=O)Cc2c[nH]c4ccccc24)C3)c1` (centres undefined), the activity change, negative = growth inhibition is 11.9% [at 9.04 µM] (inactive).
For the molecule `CN1CCN(c2ncc3c(n2)CC(c2ccccc2F)CC3=O)CC1` (centres undefined), the “activity change, negative = growth inhibition” value was -27.4% (inactive).
Turning to `CCCNC(=O)c1cc(C2CCCCN2S(=O)(=O)c2ccc(C#N)cc2)on1` (centres undefined), the “activity change, negative = growth inhibition” value is -6.93% (inactive).
Turning to `CCc1nc2ccc(C(=O)N(C)CCN(C)C)cn2c1N(CC)CCOC`, the “activity change, negative = growth inhibition” value is 5.06% (inactive).
Same read-out and setting: the result for `CN(CC(=O)NNC(=O)CNC(=O)c1ccccc1Cl)S(=O)(=O)c1ccc(Cl)cc1` reads -22% (inactive); that for `O=C(O)c1ccc(Nc2nc(-c3ccccc3)c3cc(Br)ccc3n2)cc1`, 0.528% (inactive).
Take `COc1cccc(/C=N/Nc2ncc(C(F)(F)F)cc2Cl)c1O`: the Potency is 4.61 µM (active).
Turning to `CCc1nc2ccc(C(=O)N(C)Cc3ccco3)cn2c1N(C)C(=O)Cc1ccccc1`, the “activity change, negative = growth inhibition” value is -1.23% (inactive).
`CN(C)/C=C(/C(=O)c1ccccc1Cl)S(C)(=O)=O`: the “activity change, negative = growth inhibition” value is -0.266% (inactive).
In the case of `O=C(NC1CCN(Cc2ccccc2)CC1)c1cc(Br)c(Br)[nH]1`, the Potency is 18.4 µM (active).
For the molecule `CC1CCCCC12NC(=O)N(CC(=O)Nc1ccc(S(=O)(=O)Nc3ncccn3)cc1)C2=O` (centres undefined), the “activity change, negative = growth inhibition” value was 0.923% (inactive).
Take `O=C(Cc1csc(Nc2nc(=S)[nH]c3ccccc23)n1)NCCCN1CCN(c2cccc(Cl)c2)CC1`: the Potency was 16.4 µM (active).
For the molecule `Cc1ccc(C)c(OCC(=O)N2CCN(C(=O)c3ccco3)CC2)c1`, the “activity change, negative = growth inhibition” value was -28.5% (inactive).
Turning to `COc1ccc(CCNC(=O)CCCn2c(=O)c3ccccc3n(Cc3ccc(C)cc3)c2=O)cc1OC`, the Potency is 23.1 µM (active).
Still for that read-out and setting: the same measure for `COc1ccc(C(=O)C2CCCN(S(=O)(=O)c3cccc(C)c3)C2)c(C)c1` (centres undefined): 16.4 µM (active).
As to `Cc1[nH]c2ccccc2c1C(=O)CSCC(=O)O`, the “activity change, negative = growth inhibition” value is -19.6% (inactive).
Consider `Cc1ccc(OCCCC(=O)Nc2ccc(N3CCOCC3)cc2)cc1`, for which the “activity change, negative = growth inhibition” value is -17.8% (inactive).
On the same count and under the same terms, the same measure for `CC(=O)N1CCCc2cc(S(=O)(=O)N3CCC(C(=O)NC4CCCCC4)CC3)ccc21`: 6.44% (inactive).
Take `COc1ccc(S(=O)(=O)N2CCOCC2)cc1NC(=O)CC1CC2CCC1C2` (centres undefined): the “activity change, negative = growth inhibition” value is -25.8% (inactive).
With `N#Cc1c(N)sc2c1CCN(C(=O)OCc1ccccc1)C2`, the “activity change, negative = growth inhibition” value is -15.3% (inactive).
Turning to `O=C(NCCc1ccc2c(c1)OCCO2)c1cc2ccccc2o1`, the Potency is 16.4 µM (active).
`CCSc1nnc(NC(=O)c2ccc(C)cc2)s1`: the “activity change, negative = growth inhibition” value is -18.9% (inactive).
For `CCOc1ccc(NC(=O)CCNC(=O)c2ccc(Br)cc2)cc1`, the “activity change, negative = growth inhibition” value is -9.36% (inactive).
On to `CC(=O)c1cccc(NC(=O)C2CCCN2S(=O)(=O)c2cccc3nsnc23)c1` (centres undefined), for which the “activity change, negative = growth inhibition” value is 9.59% (inactive).
Turning to `CN(c1ccccc1)S(=O)(=O)c1ccc(C(=O)N2CCN(c3ccccc3Cl)CC2)cc1`, the Potency is 23.1 µM (active).

The values are drawn from PubChem BioAssay AID686979 (National Center for Advancing Translational Sciences (NCATS), 2013).
